Assay results reported in PubChem BioAssay AID463173 (ICCB-Longwood Screening Facility, Harvard Medical School, 2010).
The whole screen tested about 52,000 compounds, of which about 1,700 (3.3%) were called active. Many of the other results were omitted from the sample, so actives are more common in it than they were. Values without a mark were called inactive. Rule as the data show it: active = survival mostly below about 52% (no sharp cut-off); inactive = mostly above about 56%.

These compounds were tested on Wild type (assay: S. aureus survival, RN4220 and DeltatarO strains – OD600, teichoic acid synthesis inhibitors, primary screen (AID 463173)). Conditions: S. aureus RN4220 wild type/DeltatarO growth, OD600, 18 h, stronger effect = lower value, screened at 18.75 µg/mL (by protocol).

In order of rising survival:
1. CCC(C)Sc1oc(-c2ccco2)nc1S(=O)(=O)c1ccc(Cl)cc1 (stereo unspecified)  25%
2. Cc1ccc(S(=O)(=O)c2nc(-c3ccco3)oc2SCC(C)C)cc1  39%
3. Cc1ccc(S(=O)(=O)c2nc(-c3ccco3)oc2SC(C)C)cc1  49%
4. CCSc1oc(-c2ccco2)nc1S(=O)(=O)c1ccc(Br)cc1  65%
5. COc1ccc(Cn2c(CO)cnc2SCc2ccccc2)cc1  69%
6. COc1ccc(Nc2nnc(-c3ccc(C)c(S(=O)(=O)NCCO)c3)c3ccccc23)cc1C(N)=O  70%
7. COc1ccc(Cn2ccnc2SCC(=O)NCc2ccco2)cc1  70%
8. CCc1nn2c(-c3ccco3)ccnc2c1-c1ccc(F)cc1  71%
9. Cc1ccc(NC(=O)N2CCN(c3cc(-c4noc(C)n4)ccc3C)CC2)c(C)c1  72%
10. O=C(Nc1ccc2nc(SCCOc3ccccc3Cl)sc2c1)c1cccs1  72%
11. Cc1c(-c2cccc(NC(=O)Cc3ccccc3)c2)nc2ncccn12  73%
12. CSc1cccc(NC(=O)N2CCN(c3cc(-c4noc(C)n4)ccc3C)CC2)c1  74%
13. Cc1ccc2scc(N3CCN(c4ccccc4)CC3)c(=O)c2c1  74%
14. Cc1nn2c(-c3ccco3)ccnc2c1-c1ccc(F)cc1  75%
15. CCCn1c2ccccc2c2cnn(CC(=O)NCCc3ccc(OCC)c(OCC)c3)c(=O)c21  76%
16. Cc1cc(C)cc(NC(=O)N2CCN(c3cc(-c4noc(C)n4)ccc3C)CC2)c1  76%
17. COc1ccc(S(=O)(=O)c2cc3cc(OC)ccc3oc2=O)cc1  76%
18. COc1ccccc1-c1ccnc2c(-c3ccc(Br)cc3)c(C)nn12  77%
19. CCCn1c2ccccc2c2cnn(CC(=O)NCCCN3CCCCC3)c(=O)c21  78%
20. COc1cc([N+](=O)[O-])ccc1NC(=O)N1CCN(c2cc(-c3noc(C)n3)ccc2C)CC1  78%
21. COc1ccc(-c2ccnc3c(-c4ccc(F)cc4)c(C)nn23)cc1OC  79%
22. COc1ccc(CNC(=O)C(=O)Nc2ccc(OC)cc2OC)cc1  80%
23. O=C(CN1C(=O)C2(SCC(=O)N2c2cccc(F)c2)c2ccccc21)NCc1ccccc1Cl (stereo unspecified)  80%
24. Cc1ccc(Cn2c(CO)cnc2SCC(=O)NCc2ccccc2Cl)cc1  80%
25. CNC(=O)C1CCN(Cc2cc3ccccc3n2Cc2cccc(C)c2)CC1  81%
26. CCOc1ccc(S(=O)(=O)c2cc3cccc(OCC)c3oc2=O)cc1  81%
27. O=C(CSc1nc2ccsc2c(=O)n1Cc1ccc(F)cc1)NCc1ccc(Cl)cc1  81%
28. CCCSc1nc(=O)c2c(n1C)NC(=O)CC2c1cccc(F)c1F (stereo unspecified)  82%
29. COc1ccc(C)cc1NC(=O)N1CCN(c2cc(-c3noc(C)n3)ccc2C)CC1  85%
30. CCOC(=O)c1c(C)oc2nc(C)nc(Nc3cc(C)ccc3OC)c12  85%
31. OCc1cnc(SCc2ccc(F)cc2)n1Cc1ccc(F)cc1  85%
32. CCc1nn2c(-c3ccco3)ccnc2c1-c1ccccc1  89%
33. CCOC(=O)c1ccccc1NC(=O)CSc1ncc(CO)n1Cc1ccc(C)cc1  90%
34. COc1cccc(-n2c(SCC(=O)Nc3cc(C)ccc3C)nc3c(oc4ccccc43)c2=O)c1  96%
35. Cn1c(=O)n(-c2ccc(F)c(Cl)c2)c(=O)c2sc3ccccc3c21  96%
36. COc1cccc(-c2ccnc3c(-c4ccc(F)cc4)c(C)nn23)c1  99%
37. CCOc1ccc(CN2CCC(C(=O)NCC3CCCO3)CC2)cc1OC (stereo unspecified)  99%
38. CC(C)(C)C(=O)Nc1ccc2nc(SCCOc3ccccc3Cl)sc2c1  99%
39. C/C(=N\NC(=O)COc1ccccc1)C1C(=O)c2ccccc2C1=O  107%
40. Cc1ccc2c(CNC3CCCC3)c(C(=O)O)n(Cc3ccc(F)cc3)c2c1  111%
41. N#C/C(=C/C=C/c1ccco1)c1nc2ccccc2[nH]1  113%
42. COc1ccc(Cn2nnnc2CN2CCC(NC(=O)c3cccc(OC)c3)CC2)cc1  115%
43. CCCn1c2ccccc2c2cnn(CC(=O)NCCc3ccc(C)cc3)c(=O)c21  121%
44. CCOC(=O)C1CCCN(C(=O)Cn2ncc3c4ccccc4n(Cc4ccccc4)c3c2=O)C1 (stereo unspecified)  121%
45. COc1ccccc1NC(=O)CSc1ncc(CO)n1Cc1ccc(F)cc1  121%
46. CCOC(=O)c1c(NC(=O)COc2cccc(C)c2C)sc(C(C)=O)c1C  130%
47. CCCNC(=O)Cn1ncc2c3ccccc3n(CCC)c2c1=O  133%
48. COc1ccc(NC(=O)N2CCN(c3cc(-c4noc(C)n4)ccc3C)CC2)c(OC)c1  133%
49. O=C(CSc1ncc(CO)n1Cc1ccc(F)cc1)NCc1ccco1  134%
50. CCCOc1ccc(C(=O)Nc2ccc3nn(-c4ccc(OC)c(Cl)c4)nc3c2)cc1  145%

With `CCCn1c2ccccc2c2cnn(CC(=O)NCCc3ccc(OCC)cc3)c(=O)c21` the survival was -6% (active).
With `CCCn1c2ccccc2c2cnn(CC(=O)NCCCOC(C)C)c(=O)c21` the survival was -6% (active).
`Cc1nc(-c2ccc(C)c(N3CCN(C(=O)Nc4ccc(Br)cc4)CC3)c2)no1` was tested, and the survival was -1% (active).
`COc1cc(NC(=O)N2CCN(c3cc(-c4noc(C)n4)ccc3C)CC2)cc(OC)c1OC` was tested, and the survival was 14% (active).
In the case of `Cc1ccc(NC(=O)N2CCN(c3cc(-c4noc(C)n4)ccc3C)CC2)c(F)c1`, the survival is reported as -6% (active).
With `Cc1ccccc1-c1ccnc2c(-c3ccc(F)cc3)c(C)nn12` the survival was -13% (active).
For `CCc1nn2c(-c3ccccc3OC)ccnc2c1-c1ccccc1`, the survival was -12% (active).
With `CCc1nn2c(-c3ccccc3OC)ccnc2c1-c1ccc(F)cc1` the survival was -11% (active).
`CCC(C)Sc1oc(-c2ccco2)nc1S(=O)(=O)c1ccc(C)cc1` (stereo unspecified) was tested, and the survival was -12% (active).
`CC(C)CSc1oc(-c2ccco2)nc1S(=O)(=O)c1ccc(Br)cc1` was tested, and the survival was 27% (active).
`CC(=O)Nc1ccc2nc(SCCOc3ccccc3Cl)sc2c1` was tested, and the survival was 9% (active).
In the case of `COc1ccc(S(=O)(=O)c2cc3cc(C(C)(C)C)cc(O)c3oc2=O)cc1`, the survival is reported as 10% (active).
For `COc1ccc(Cn2c(CO)cnc2SCC(=O)NCc2ccco2)cc1`, the survival was -6% (active).
With `Cc1ccc(Cn2c(CO)cnc2SCC(=O)Nc2ccc(C)c(Cl)c2)cc1` the survival was -6% (active).
For `O=C(CSc1ncc(CO)n1Cc1ccc(Cl)cc1)NCc1ccc(F)cc1`, the survival was 14% (active).
`COc1ccc(Cn2c(CO)cnc2SCc2ccc(F)cc2)cc1` was tested, and the survival was -1% (active).
